Holding throughout (test): log2 fold change, soluble protein after heating vs DMSO (PISA); higher = thermal stabilisation; K562 lysate, 10 uM; active = over 0.2 and 3.5 SD of the protein, either way, in both replicates (recomputed)
Compound in one assay: C=CC(=O)N1CCC[C@@H](n2nc(-c3ccc(Oc4ccccc4)cc3)c3c(N)ncnc32)C1 [ibrutinib]
The procedure, abridged:
(§1)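 Soluble protein was defined as the supernatant remaining after 21,000xg for 90 min, following pooling of heated aliquots and adjustment to 0.5% NP-40 at 4°C. Before that, crude K562 extract at 1 mg/mL protein in PBS pH 7.4 with 1 mM MgCl2 was treated with 10 μM compound for 30 min and heated for 3 min across 48°C-58°C. Quantification used TMTpro 16plex LC-MS/MS with channel sums equalised, and values are log-two fold changes in thermal stability relative to solvent controls from duplicates.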

Compound in assay [1]: CC(=O)c1cnc2ccc(-c3cc(Cl)c(O)c(Cl)c3)nc2c1N[C@H]1CC[C@H](CN(C)C)CC1
The procedure, abridged:
as §1

Compound in a further assay: CC(C)(C)Cn1c(N)nc2ccc(-c3[nH]c(C(C)(C)C)nc3-c3ccc(F)cc3)nc21 [ralimetinib]
In short, it runs like this:
as §1

Compound in assay [2]: CC(C)(O)CC(=O)NCCn1ccc2ncnc(Nc3ccc(Oc4cccc(C(F)(F)F)c4)c(Cl)c3)c21
In short, it runs like this:
as §1

Compound in assay [3]: CC(C)C1=C2N=C(C=C(N2N=C1)NCC3=CC=CC=C3)NCCCCCCN
The procedure, abridged: as §1

Compound in assay [4]: CC1=C(C(CC(=O)N1)C2=CC=C(C=C2)C(F)(F)F)C(=O)NC3=C(C=C4C(=C3)C=NN4)F
The procedure, abridged: as §1

Compound in assay [5]: CC1=C(C2=C(C=C1)C(=O)C3=CC=CC=C3N2CCCN)C
The procedure, abridged: as §1

Compound in assay [6]: CC1=C(C=C(C=C1)NC(=O)C2=CC(=CC=C2)C(C)(C)C#N)NC3=CC4=C(C=C3)N=CN(C4=O)C
In short, it runs like this: as §1

Compound in assay [7]: CC1=C(C=C(C=C1)NC(=O)C2=CC(=CC=C2)N(C)C)NC(=O)C3=CC=C(C=C3)O
In short, it runs like this: as §1

Compound in assay [8]: CC1=CC=C(C=C1)SC2=C3C=C(SC3=CN=C2)C(=O)N
The procedure, abridged: as §1

Targets with a hit are over-represented here; the source holds about 8,800 in all. About 0.5% of all pairs of compound and target were hits. Unmarked numbers belong to inactive results.

UniProt Q06187, sequence (Q06187 whole entry, looked up): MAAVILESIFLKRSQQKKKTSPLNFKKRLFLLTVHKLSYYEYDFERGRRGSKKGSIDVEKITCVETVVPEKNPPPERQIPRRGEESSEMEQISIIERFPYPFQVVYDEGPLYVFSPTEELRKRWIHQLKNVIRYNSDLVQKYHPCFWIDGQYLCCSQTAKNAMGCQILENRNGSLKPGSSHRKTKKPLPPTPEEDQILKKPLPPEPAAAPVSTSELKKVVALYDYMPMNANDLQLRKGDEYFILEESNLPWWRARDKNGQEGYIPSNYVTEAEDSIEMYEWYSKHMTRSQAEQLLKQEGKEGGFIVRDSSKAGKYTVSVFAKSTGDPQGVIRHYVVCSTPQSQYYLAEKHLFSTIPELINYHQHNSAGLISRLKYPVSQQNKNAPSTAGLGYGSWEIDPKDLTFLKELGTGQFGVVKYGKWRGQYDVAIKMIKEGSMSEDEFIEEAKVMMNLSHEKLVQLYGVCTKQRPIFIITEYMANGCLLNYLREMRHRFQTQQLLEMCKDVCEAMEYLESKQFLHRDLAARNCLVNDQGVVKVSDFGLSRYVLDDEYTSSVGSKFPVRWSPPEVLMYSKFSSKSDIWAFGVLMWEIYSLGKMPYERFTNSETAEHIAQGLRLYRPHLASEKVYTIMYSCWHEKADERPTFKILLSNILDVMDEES
UniProt Q16581, sequence (Q16581 whole entry, looked up): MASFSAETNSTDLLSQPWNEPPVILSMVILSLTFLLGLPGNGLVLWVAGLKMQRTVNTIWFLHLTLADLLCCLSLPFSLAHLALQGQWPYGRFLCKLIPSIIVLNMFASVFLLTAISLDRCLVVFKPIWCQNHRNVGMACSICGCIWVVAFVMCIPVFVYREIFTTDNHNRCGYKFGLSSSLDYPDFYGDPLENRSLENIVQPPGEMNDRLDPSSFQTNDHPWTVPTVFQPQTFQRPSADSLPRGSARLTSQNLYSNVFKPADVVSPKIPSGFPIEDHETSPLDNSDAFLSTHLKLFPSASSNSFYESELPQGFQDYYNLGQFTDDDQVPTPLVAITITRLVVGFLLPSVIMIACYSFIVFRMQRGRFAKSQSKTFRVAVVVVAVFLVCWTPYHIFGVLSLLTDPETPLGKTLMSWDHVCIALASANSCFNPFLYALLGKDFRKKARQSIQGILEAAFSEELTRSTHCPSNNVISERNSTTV
UniProt P33681, sequence (P33681 whole entry, looked up): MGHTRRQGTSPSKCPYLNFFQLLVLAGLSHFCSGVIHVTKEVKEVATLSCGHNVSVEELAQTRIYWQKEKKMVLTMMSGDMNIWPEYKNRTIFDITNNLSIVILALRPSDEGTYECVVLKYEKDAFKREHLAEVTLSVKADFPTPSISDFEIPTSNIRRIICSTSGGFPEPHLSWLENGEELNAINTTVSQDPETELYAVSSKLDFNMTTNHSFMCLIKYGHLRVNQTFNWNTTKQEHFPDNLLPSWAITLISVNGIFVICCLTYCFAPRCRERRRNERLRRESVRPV
UniProt Q6ZU80, sequence (Q6ZU80 whole entry, looked up): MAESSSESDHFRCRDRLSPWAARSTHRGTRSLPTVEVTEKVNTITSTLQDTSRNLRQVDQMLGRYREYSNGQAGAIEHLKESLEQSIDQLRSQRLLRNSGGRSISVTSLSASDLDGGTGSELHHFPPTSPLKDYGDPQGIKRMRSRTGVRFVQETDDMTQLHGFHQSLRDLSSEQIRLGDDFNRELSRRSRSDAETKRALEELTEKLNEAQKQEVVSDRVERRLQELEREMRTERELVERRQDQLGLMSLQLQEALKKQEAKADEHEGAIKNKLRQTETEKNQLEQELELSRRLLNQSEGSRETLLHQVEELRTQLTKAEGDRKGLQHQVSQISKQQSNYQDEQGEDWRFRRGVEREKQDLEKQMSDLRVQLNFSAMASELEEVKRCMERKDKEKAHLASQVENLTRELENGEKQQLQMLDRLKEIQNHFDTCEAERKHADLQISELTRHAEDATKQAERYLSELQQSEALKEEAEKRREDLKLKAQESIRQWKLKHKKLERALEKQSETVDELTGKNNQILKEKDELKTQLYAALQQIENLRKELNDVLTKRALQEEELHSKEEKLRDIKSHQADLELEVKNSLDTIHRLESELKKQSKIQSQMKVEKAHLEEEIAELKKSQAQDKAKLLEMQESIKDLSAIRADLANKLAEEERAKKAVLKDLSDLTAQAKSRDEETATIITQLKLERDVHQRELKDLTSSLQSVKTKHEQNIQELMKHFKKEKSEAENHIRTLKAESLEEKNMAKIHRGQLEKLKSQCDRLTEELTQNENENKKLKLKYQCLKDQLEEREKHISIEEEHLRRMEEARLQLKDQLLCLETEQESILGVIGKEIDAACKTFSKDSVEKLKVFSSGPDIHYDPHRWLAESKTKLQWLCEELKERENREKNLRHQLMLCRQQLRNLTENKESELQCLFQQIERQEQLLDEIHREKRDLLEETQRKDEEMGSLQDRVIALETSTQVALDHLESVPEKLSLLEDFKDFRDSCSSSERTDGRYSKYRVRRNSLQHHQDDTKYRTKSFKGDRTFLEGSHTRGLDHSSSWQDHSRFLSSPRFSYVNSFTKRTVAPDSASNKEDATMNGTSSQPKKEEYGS
UniProt Q9NQS1, sequence (Q9NQS1 whole entry, looked up): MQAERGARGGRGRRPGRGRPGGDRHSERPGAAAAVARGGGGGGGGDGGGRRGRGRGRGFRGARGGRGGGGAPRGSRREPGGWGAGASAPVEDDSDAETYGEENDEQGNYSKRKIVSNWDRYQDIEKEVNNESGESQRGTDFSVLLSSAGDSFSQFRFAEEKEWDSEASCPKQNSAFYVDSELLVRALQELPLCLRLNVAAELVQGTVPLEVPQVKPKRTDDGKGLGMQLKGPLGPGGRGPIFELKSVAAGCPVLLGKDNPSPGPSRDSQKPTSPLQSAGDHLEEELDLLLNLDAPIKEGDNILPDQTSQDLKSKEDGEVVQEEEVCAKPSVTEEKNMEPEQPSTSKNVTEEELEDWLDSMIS
UniProt Q00537, sequence (Q00537 whole entry, looked up): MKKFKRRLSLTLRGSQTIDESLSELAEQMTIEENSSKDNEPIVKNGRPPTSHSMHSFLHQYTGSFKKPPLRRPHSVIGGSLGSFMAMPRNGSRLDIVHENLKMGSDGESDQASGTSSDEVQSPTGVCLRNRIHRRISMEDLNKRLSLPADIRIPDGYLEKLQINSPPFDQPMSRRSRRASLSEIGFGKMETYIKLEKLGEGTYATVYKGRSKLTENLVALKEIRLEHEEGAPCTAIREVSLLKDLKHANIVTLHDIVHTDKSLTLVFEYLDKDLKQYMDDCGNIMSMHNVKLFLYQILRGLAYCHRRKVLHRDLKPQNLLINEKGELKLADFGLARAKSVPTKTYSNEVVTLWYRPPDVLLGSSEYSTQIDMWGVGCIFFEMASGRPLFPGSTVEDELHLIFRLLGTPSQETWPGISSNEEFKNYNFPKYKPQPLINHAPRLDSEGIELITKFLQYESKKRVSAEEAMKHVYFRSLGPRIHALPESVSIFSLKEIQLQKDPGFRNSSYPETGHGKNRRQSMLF
UniProt Q9UNH5, sequence (Q9UNH5 whole entry, looked up): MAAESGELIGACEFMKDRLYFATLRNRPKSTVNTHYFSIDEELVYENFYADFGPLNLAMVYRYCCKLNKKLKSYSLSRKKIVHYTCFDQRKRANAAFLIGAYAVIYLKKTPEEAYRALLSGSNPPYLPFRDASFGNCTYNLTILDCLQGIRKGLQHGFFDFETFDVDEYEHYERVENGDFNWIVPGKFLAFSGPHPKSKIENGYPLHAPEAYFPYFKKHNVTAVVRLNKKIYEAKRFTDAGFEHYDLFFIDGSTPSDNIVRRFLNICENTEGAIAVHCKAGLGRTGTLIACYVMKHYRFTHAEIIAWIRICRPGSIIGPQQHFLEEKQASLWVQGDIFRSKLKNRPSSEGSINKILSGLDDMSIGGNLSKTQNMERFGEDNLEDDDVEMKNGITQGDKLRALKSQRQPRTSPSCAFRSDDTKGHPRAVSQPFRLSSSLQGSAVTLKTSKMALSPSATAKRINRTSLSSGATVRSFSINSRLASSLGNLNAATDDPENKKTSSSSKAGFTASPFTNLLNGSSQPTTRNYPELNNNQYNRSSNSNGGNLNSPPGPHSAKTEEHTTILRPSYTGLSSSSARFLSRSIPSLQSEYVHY
UniProt Q86Y37, sequence (Q86Y37 whole entry, looked up): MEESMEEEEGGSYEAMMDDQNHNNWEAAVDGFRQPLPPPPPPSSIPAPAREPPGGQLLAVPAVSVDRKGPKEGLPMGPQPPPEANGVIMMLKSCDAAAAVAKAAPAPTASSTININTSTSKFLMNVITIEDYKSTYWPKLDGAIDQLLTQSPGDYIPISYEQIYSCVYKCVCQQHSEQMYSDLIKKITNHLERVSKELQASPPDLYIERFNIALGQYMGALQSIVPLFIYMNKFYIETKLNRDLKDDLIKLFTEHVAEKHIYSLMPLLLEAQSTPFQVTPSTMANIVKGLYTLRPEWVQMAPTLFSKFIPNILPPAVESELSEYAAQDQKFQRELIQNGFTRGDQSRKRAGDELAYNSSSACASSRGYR
UniProt Q6P1S2, sequence (Q6P1S2 whole entry, looked up): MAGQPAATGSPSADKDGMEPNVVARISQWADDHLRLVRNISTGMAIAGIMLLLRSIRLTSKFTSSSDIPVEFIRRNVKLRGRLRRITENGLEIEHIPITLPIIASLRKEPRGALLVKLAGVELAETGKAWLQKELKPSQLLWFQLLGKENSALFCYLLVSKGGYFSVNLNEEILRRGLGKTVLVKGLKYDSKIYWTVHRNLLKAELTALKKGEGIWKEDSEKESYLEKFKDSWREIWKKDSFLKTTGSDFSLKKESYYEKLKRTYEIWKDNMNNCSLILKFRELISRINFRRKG
UniProt A8MTT3, sequence (A8MTT3 whole entry, looked up): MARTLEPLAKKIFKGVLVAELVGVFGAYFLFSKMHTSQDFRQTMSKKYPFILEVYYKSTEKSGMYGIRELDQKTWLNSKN
UniProt P83916, sequence (P83916 whole entry, looked up): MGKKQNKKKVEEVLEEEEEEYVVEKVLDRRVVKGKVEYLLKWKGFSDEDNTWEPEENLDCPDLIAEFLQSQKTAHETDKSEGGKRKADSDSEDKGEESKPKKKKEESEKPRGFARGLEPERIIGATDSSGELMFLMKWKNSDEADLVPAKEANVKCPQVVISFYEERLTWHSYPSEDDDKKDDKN

For the target C3orf33 (UniProt Q6P1S2), the log2 fold change with ibrutinib was -0.045; in assay [1], -0.084; in the assay with ralimetinib, 0.17; in assay [2], 0.012; in [3] it was -0.001; in [4] it was 0.046. Moreover, the log2 fold change in assay [5] is -0.031; in assay [6], 0.117; in [7] it was -0.205; in assay [8] it was 0.008.

Take CHD1L (UniProt Q86WJ1): the log2 fold change with ibrutinib is -0.032; in assay [1] it was 0.03; in the assay with ralimetinib it was 0.024; in assay [2] it was -0.011; in [3], -0.001; in [4] it was 0.008. Further, the log2 fold change in assay [5] was -0.043; in [6], 0.029; in assay [7], 0.061; in [8] it was 0.019.

With ATXN2 (UniProt F8WB05), the log2 fold change is -0.538 with ibrutinib; -0.104 in assay [1]; 0 with ralimetinib; 0.033 in assay [2]; 0.037 in assay [3]; 0.006 in assay [5]. Further, the log2 fold change in assay [6] is 0.119; in assay [7], -0.044; in assay [8], 0.048.

As to CBX1 (UniProt P83916), the log2 fold change was -0.002 with ibrutinib; 0.021 in [1]; -0.006 in the assay with ralimetinib; -0.023 in assay [2]; -0.039 in [3]; -0.033 in [4]. Moreover, the log2 fold change is -0.024 in assay [5], 0.007 in assay [6], -0.003 in [7] and -0.046 in assay [8].

In the case of C3AR1 (UniProt Q16581), the log2 fold change with ibrutinib is 0.018; in assay [4] it was 0.001; in assay [6], -0.074.

With CDKL5 (UniProt O76039), the log2 fold change is 0.088 in assay [1], -0.351 in assay [5], 0.111 in assay [6] and -0.019 in assay [8].

In the case of CCAR2 (UniProt G3V119), the figures for the log2 fold change in assay [1] and in assay [8] were 0.017 and -0.047, respectively.

For the target CDK17 isoform 2 (UniProt Q00537), the log2 fold change with ibrutinib was -0.029; in the assay with ralimetinib, -0.019; in [2], -0.003; in assay [3], -0.037; in assay [4], -0.162; in assay [5], -0.08. Also, the figures for the log2 fold change in [6] and in assay [7] were 0.029 and 0.057, respectively.

CAD (UniProt H7BZB3): the log2 fold change in [3] is -0.073.

In the case of CENPV (UniProt Q7Z7K6), the log2 fold change in the assay with ibrutinib was 0.036; in the assay with ralimetinib, 0.352; in assay [2], -0.235; in assay [4], 0.182; in assay [6], 0.121; in assay [7], -0.13.

With CASC1 (UniProt Q6TDU7), the log2 fold change in the assay with ibrutinib was 0.24; with ralimetinib it was 0.078; in [2], -0.093; in assay [7] it was 0.097.

Consider BTK isoform 2 (UniProt Q06187), for which the log2 fold change is 0.012 in assay [1]; 0.014 in the assay with ralimetinib; 0.02 in assay [2]; -0.01 in assay [3]; 0.005 in [4]; -0.032 in assay [5]. Further, the log2 fold change in assay [6] is 0.055; in assay [7], 0.042; in assay [8] it was -0.011.

With CACUL1 (UniProt Q86Y37), the log2 fold change in [1] was 0.164; with ralimetinib it was -0.023; in assay [2], 0.073; in [3], 0.027; in assay [5] it was -0.165; in assay [6], -0.126. Moreover, the log2 fold change was 0.115 in assay [7] and -0.09 in [8].

For BBS7 (UniProt Q8IWZ6), the log2 fold change was 0.047 with ralimetinib; 0.015 in assay [2]; -0.021 in [3]; 0.077 in assay [4]; 0.182 in assay [5]; 0.181 in [6]. The log2 fold change in assay [7] was -0.013.

As for CDC14A isoform 2 (UniProt Q9UNH5), the log2 fold change in assay [1] is 0.107; with ralimetinib it was -0.336; in assay [2], -0.135; in [4], -0.04; in assay [6], 0.145; in assay [7], 0.219. Further, the log2 fold change in [8] was 0.006.

Consider CANX (UniProt D6RHJ3), for which the log2 fold change in [1] is -0.013; in [4], 0.021; in assay [8], -0.008.

BRAF (UniProt P15056): the log2 fold change with ibrutinib is 0.29; in the assay with ralimetinib, 0.008; in [3], 0.032; in assay [4], 0.004; in [5], -0.111; in assay [6], 0.65 (active). For the same target, the log2 fold change in assay [8] was -0.021.

As to CEBPZOS (UniProt A8MTT3), the log2 fold change was 0.02 in assay [1]; 0.035 with ralimetinib; 0.022 in assay [2]; -0.047 in assay [3]; -0.054 in [4]; 0.04 in [5]. Moreover, the log2 fold change in [6] is 0.112; in [7] it was -0.032; in assay [8], 0.012.

For BCORL1 isoform 3 (UniProt Q5H9F3), the log2 fold change with ralimetinib was -0.07; in assay [2], 0.075; in [3], 0.074; in [5], 0.001; in assay [6] it was -0.321; in assay [7] it was -0.01.

Take CD80 (UniProt P33681): the log2 fold change is 0.034 in assay [1]; 0.207 in the assay with ralimetinib; -0.051 in assay [2]; -0.136 in assay [3]; 0.106 in [4]; -0.084 in assay [5]. In addition, the log2 fold change in assay [6] was 0.043; in [7] it was -0.119; in [8] it was 0.014.

Regarding CEP128 (UniProt Q6ZU80), the log2 fold change is 0.166 in the assay with ibrutinib; -0.06 in the assay with ralimetinib; -0.001 in [2]; 0.078 in assay [5]; -0.03 in assay [7].

For AVEN (UniProt Q9NQS1), the log2 fold change with ibrutinib was -0.03; with ralimetinib, -0.061; in [2], -0.079; in assay [3], 0.055; in assay [4], 0.009; in assay [5] it was 0.027. The log2 fold change in [6] is 0.1; in [7] it was -0.08.

These data come from the supplement of paper PMC10849652.
